Assay [1] is described as follows: ATG_TCF_b_cat_CIS: Attagene CIS-FACTORIAL HepG2 Assay for human T-Cell-Factor with beta-catenin (TCF/b-cat) (AID 2282965). The following applies: HepG2 TCF/beta-catenin cis-reporter transcription, actives raise or lower the signal. In a few lines:
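Endogenous transcription factor activity is captured through cis-promoter reporter constructs transiently introduced into human HepG2 liver cells. Induced reporter mRNA is measured after 24 h and fitted bidirectionally relative to DMSO.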

Assay [2] is described as follows: ATG_TAL_CIS: Attagene CIS-FACTORIAL HepG2 Assay for human TAL Basal Promoter (AID 2282966).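 Also: background control endpoint measuring basal TAL promoter reporter mRNA not a specific factor.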 The following applies: HepG2 Attagene cis-factorial TAL promoter reporter; actives raise or lower the signal. In a few lines: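 HepG2, transient MRTU transfection, 24 h compound exposure; RNA → oligo(dT) RT → PCR → 6-FAM primer extension → HpaI digest → CE fluorescence. Bidirectional curve fit vs DMSO. Background-control readout.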

The nature of assay [3]: ATG_TGFb_CIS: Attagene CIS-FACTORIAL HepG2 Assay for human Transforming Growth Factor (TGF) (AID 2282967). As to conditions: HepG2 Attagene CIS TGFb reporter, mRNA transcription; actives raise or lower the signal. Summed up:
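Transcript-level reporter readout: HepG2 transfectants, 24 h exposure, RNA to cDNA, reporter-specific PCR, fluorescent primer extension, capillary sizing against ROX standards. Gain- or loss-of-signal relative to DMSO.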

The nature of assay [4]: ATG_VDRE_CIS: Attagene CIS-FACTORIAL HepG2 Assay for human Vitamin D Receptor Element (VDRE) (AID 2282968). The following applies: HepG2 VDRE cis-reporter transcription, actives raise or lower the signal. In a few lines: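 Measures endogenous factor activity through cis-element-driven reporter transcripts in transiently transfected HepG2. Cells are treated 24 h; reporter mRNA is quantified by RT-PCR and capillary electrophoresis; fitting is bidirectional.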

In assay [5] the target is X-box-binding protein 1 (Homo sapiens) (UniProt P17861). The experiment in a line: ATG_Xbp1_CIS: Attagene CIS-FACTORIAL HepG2 Assay for human X-box Binding Protein 1 (XBP1) (AID 2282972). As to conditions: HepG2 XBP1 cis-element reporter, Attagene multiplex; actives raise or lower the signal. Summed up: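 Changes in reporter transcript abundance, read by RT-PCR and capillary electrophoresis, reflect endogenous transcription factor activity. Transfected HepG2 cells received compound for 24 hours; DMSO defined baseline for bidirectional analysis.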

Assay [6] deals with Glucocorticoid receptor (Homo sapiens) (UniProt P04150). The experiment in a line: ATG_GR_TRANS: Attagene TRANS-FACTORIAL HepG2 Assay for human Glucocorticoid Receptor (GR) (AID 2282978; active = hit-call score of the fitted dose curve at least 0.9, where 1 is the maximum;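 also: activators score as hits since higher reporter transcript over DMSO is fitted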). The following applies: HepG2 Attagene TRANS GR reporter, mRNA transcription. Summed up: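 Fluorescent capillary-electrophoresis quantitation of reporter mRNA is the readout, taken 24 h after dosing human HepG2 cells carrying transiently transfected GAL4-UAS reporter units activated by chimeric NR-GAL4 fusions; activity scored as induction over DMSO.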

Assay [7] concerns the target Bile acid receptor (Homo sapiens) (UniProt Q96RI1). In words: ATG_FXR_TRANS: Attagene TRANS-FACTORIAL HepG2 Assay for Farnesoid X Receptor (FXR) (AID 2282979; active = hit-call score of the fitted dose curve at least 0.9, where 1 is the maximum;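 also: hits raise reporter mRNA above DMSO so AC50 marks FXR activation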). The following applies: HepG2 Attagene TRANS FXR-GAL4 reporter transcription. Summed up: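 Read-out: fluorescent reporter transcripts quantified by capillary electrophoresis after RT-PCR of total RNA. Source cells were HepG2 transiently carrying chimeric NR-GAL4 plus GAL4-UAS reporter units, dosed 24 h. Activity fitted upward relative to DMSO baseline.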

Assay [8] addresses Oxysterols receptor LXR-alpha (Homo sapiens) (UniProt Q13133). The experiment in a line: ATG_LXRa_TRANS: Attagene TRANS-FACTORIAL HepG2 Assay for human Liver X Receptor alpha (LXRa) (AID 2282980; active = hit-call score of the fitted dose curve at least 0.9, where 1 is the maximum). As to conditions: HepG2 Attagene TRANS reporter, LXRa transactivation. Summed up: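 Read-out: reporter transcript levels by RT-PCR plus capillary electrophoresis, fluorescence intensity. Transiently transfected HepG2, exogenous NR-GAL4 chimera, GAL4-UAS reporters; 24 h compound exposure. Activity = increase over DMSO negative control.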

Assay [9] has as its target Oxysterols receptor LXR-beta (Homo sapiens) (UniProt P55055). The experiment in a line: ATG_LXRb_TRANS: Attagene TRANS-FACTORIAL HepG2 Assay for human Liver X Receptor beta (LXRb) (AID 2282981; active = hit-call score of the fitted dose curve at least 0.9, where 1 is the maximum). As to conditions: HepG2 Attagene TRANS GAL4-LXRb reporter, mRNA. In a few lines:
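After 24 h of chemical treatment, transfected HepG2 cells yield total RNA; reporter cDNA is PCR-amplified, FAM-labelled, HpaI-cut and run on capillary electrophoresis. Signal reflects chimeric LXRb-Gal4 activity on GAL4-UAS reporters.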

Assay [10] has as its target Transcriptional activator Myb (Homo sapiens) (UniProt P10242). The experiment in a line: ATG_Myb_CIS: Attagene CIS-FACTORIAL HepG2 Assay for human Myeloblastosis (Myb) Proto-Oncogene Transcription Factor (AID 2282986). The following applies: HepG2 Attagene CIS-FACTORIAL Myb reporter transcription; actives raise or lower the signal. In a few lines: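 Reporter transcript levels, quantified by fluorescent RT-PCR and capillary electrophoresis, serve as the read-out. Transfected HepG2 cells carrying cis-promoter reporter units are dosed for 24 hours, and curves are fitted bidirectionally against DMSO controls.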

Assay [11] has as its target Steroid hormone receptor ERR1 (Homo sapiens) (UniProt P11474). In words: ATG_ERRa_TRANS: Attagene TRANS-FACTORIAL HepG2 Assay for human Estrogen-Related Receptor alpha (ERRa) (AID 2282971; active = hit-call score of the fitted dose curve at least 0.9, where 1 is the maximum). The following applies: HepG2 Attagene TRANS reporter, ERRa transactivation. Summed up: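 Transfected HepG2, 24 h dosing, ERRa-Gal4 chimera driving GAL4-UAS reporter. Readout: reporter mRNA via RT-PCR plus capillary electrophoresis (fluorescence). Positive direction vs DMSO control.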

Assay [12] can be described thus: ATG_M_19_TRANS: Attagene TRANS-FACTORIAL HepG2 Assay for M19 Transcription Factor (Internal Marker) (AID 2282974; active = hit-call score of the fitted dose curve at least 0.9, where 1 is the maximum). As to conditions: HepG2 Attagene TRANS-FACTORIAL M19 internal marker reporter. Summed up: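 Fluorescence of 6-FAM-labelled reporter cDNA fragments, separated by capillary electrophoresis, served as the readout. These derived from HepG2 cells carrying transfected GAL4-UAS reporter units after 24 h dosing, with DMSO as negative control.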

A short description of assay [13]: ATG_GAL4_TRANS: Attagene TRANS-FACTORIAL HepG2 Assay for GAL4 (Internal Marker) (AID 2282976; active = hit-call score of the fitted dose curve at least 0.9, where 1 is the maximum). The following applies: HepG2 Attagene TRANS GAL4 internal marker reporter. In a few lines: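 RT-PCR/capillary electrophoresis readout of reporter mRNA. HepG2, transient MRTU transfection (GAL4-UAS reporters), 24 h compound exposure. Background-control endpoint, positive direction vs DMSO baseline.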

Assay [14] addresses Hepatocyte nuclear factor 4-alpha (Homo sapiens) (UniProt P41235). The experiment in a line: ATG_HNF4a_TRANS: Attagene TRANS-FACTORIAL HepG2 Assay for human Hepatocyte Nuclear Factor 4 alpha (HNF4a) (AID 2282982; active = hit-call score of the fitted dose curve at least 0.9, where 1 is the maximum). The following applies: HepG2 HNF4a transactivation reporter, mRNA readout. In a few lines:
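Multiplexed reporter assay: transfected HepG2, 24 h exposure, total RNA → oligo(dT) RT → PCR → 6-FAM extension → HpaI digest → CE fluorescence. DMSO = negative control.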

A short description of assay [15]: ATG_M_32_TRANS: Attagene TRANS-FACTORIAL HepG2 Assay for M32 Transcription Factor (Internal Marker) (AID 2282984; active = hit-call score of the fitted dose curve at least 0.9, where 1 is the maximum). The following applies: HepG2 Attagene TRANS M32 internal marker reporter. Summed up:
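Cell-based TRANS-format assay in HepG2: exogenous chimeric GAL4 reporter units transiently expressed, compounds applied 24 h. Reporter mRNA detected by RT-PCR plus capillary electrophoresis; this readout is an internal background marker.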

For assay [16], the target named is Nuclear receptor subfamily 4 group A member 2 (Homo sapiens) (UniProt P43354). The experiment in a line: ATG_NURR1_TRANS: Attagene TRANS-FACTORIAL HepG2 Assay for human Nuclear Receptor Related Protein 1 (NURR1) (AID 2282985; active = hit-call score of the fitted dose curve at least 0.9, where 1 is the maximum). As to conditions: HepG2 Attagene TRANS reporter, mRNA readout. Summed up:
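Measures transcriptional activation by an exogenous NR-Gal4 chimera in transfected HepG2 liver cells. After 24 h, reporter RNA is reverse-transcribed, amplified and resolved by capillary electrophoresis; DMSO defines baseline.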

The nature of assay [17]: ATG_M_06_TRANS: Attagene TRANS-FACTORIAL HepG2 Assay for M06 Transcription Factor (Internal Marker) (AID 2282983; active = hit-call score of the fitted dose curve at least 0.9, where 1 is the maximum). The following applies: HepG2 Attagene TRANS M06 internal marker reporter. Summed up:
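Read-out: fluorescent reporter cDNA fragments resolved by capillary electrophoresis after RT-PCR and HpaI cut. Source cells were HepG2 carrying transfected multi-reporter GAL4 constructs, dosed 24 h. Increase over DMSO control analysed.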

Assay [18] concerns the target Estrogen-related receptor gamma (Homo sapiens) (UniProt P62508). In words: ATG_ERRg_TRANS: Attagene TRANS-FACTORIAL HepG2 Assay for human Estrogen-Related Receptor gamma (ERRg) (AID 2282977; active = hit-call score of the fitted dose curve at least 0.9, where 1 is the maximum;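 also: hits increase reporter signal over DMSO so potencies reflect activators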). As to conditions: HepG2 Attagene TRANS reporter, ERRg transactivation. Summed up:
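Exogenous NR-Gal4 chimera activity was assessed in HepG2 cells bearing transfected GAL4-UAS reporters. After 24 h dosing, total RNA underwent RT-PCR, fluorescent primer extension and HpaI digestion before capillary electrophoresis, with gain of signal scored against DMSO.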

Each structure is given as a SMILES string. Inconclusive results are not listed. Active and inactive are the calls of the source. The calls were made as follows, unless noted: active = hit-call score of the fitted dose curve at least 0.9, where 1 is the maximum; inactive = score below 0.9.

Glucocorticoid receptor (Homo sapiens), sequence (P04150 whole entry, looked up, the tested form may be a part): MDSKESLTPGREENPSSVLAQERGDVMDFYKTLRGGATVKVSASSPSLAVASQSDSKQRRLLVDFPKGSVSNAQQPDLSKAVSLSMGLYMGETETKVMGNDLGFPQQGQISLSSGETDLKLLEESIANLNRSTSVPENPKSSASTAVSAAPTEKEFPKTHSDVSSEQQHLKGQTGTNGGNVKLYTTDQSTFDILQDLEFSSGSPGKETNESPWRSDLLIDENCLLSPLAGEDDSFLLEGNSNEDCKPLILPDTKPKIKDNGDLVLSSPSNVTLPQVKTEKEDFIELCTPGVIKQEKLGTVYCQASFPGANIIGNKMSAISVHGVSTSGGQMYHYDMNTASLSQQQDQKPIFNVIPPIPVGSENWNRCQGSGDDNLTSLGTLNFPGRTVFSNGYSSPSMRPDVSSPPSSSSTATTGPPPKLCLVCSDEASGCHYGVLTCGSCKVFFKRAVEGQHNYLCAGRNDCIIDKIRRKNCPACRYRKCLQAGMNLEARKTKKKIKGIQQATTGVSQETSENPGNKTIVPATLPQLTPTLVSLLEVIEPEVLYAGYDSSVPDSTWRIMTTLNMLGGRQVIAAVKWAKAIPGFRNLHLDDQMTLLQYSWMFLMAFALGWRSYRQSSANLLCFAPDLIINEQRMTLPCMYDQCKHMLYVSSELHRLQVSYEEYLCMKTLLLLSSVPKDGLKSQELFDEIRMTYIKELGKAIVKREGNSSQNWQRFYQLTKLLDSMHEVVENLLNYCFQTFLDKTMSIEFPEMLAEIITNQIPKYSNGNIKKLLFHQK
Oxysterols receptor LXR-beta (Homo sapiens), sequence (P55055 whole entry, looked up, the tested form may be a part): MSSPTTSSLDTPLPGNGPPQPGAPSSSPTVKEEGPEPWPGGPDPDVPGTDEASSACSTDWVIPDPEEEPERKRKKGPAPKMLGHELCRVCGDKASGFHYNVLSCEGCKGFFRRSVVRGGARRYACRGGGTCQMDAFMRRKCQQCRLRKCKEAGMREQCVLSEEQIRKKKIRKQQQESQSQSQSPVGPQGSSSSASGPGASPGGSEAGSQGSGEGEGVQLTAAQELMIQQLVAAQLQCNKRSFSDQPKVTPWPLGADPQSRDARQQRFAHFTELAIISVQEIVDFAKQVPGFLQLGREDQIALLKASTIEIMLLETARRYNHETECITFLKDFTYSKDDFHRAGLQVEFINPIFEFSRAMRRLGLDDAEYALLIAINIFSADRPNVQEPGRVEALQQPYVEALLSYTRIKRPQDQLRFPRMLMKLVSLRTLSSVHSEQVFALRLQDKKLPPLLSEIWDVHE
X-box-binding protein 1 (Homo sapiens), sequence (P17861 whole entry, looked up): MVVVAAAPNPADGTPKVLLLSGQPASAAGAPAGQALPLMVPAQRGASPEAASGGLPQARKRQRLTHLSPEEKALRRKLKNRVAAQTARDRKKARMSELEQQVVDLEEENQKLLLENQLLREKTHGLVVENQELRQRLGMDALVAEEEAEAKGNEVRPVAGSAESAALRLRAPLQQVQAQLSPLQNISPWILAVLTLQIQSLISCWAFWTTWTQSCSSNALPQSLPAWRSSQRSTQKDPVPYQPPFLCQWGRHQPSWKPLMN
Transcriptional activator Myb (Homo sapiens), sequence (P10242 whole entry, looked up): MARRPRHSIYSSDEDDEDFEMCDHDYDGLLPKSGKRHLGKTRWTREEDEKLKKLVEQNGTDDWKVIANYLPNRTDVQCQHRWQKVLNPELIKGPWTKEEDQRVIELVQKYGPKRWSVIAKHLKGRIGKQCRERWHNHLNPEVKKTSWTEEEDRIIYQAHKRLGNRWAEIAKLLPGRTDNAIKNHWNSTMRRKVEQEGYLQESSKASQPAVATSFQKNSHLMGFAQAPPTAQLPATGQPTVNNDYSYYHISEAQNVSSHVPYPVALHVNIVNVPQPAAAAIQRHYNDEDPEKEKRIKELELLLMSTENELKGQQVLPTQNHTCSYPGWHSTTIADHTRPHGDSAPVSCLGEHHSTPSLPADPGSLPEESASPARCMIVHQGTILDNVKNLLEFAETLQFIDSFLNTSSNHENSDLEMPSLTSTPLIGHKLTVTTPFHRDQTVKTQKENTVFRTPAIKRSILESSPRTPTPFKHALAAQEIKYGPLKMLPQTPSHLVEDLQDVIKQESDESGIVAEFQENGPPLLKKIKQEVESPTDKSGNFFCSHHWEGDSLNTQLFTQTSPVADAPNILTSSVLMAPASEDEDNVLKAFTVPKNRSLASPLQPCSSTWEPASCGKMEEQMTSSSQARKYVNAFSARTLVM
Nuclear receptor subfamily 4 group A member 2 (Homo sapiens), sequence (P43354 whole entry, looked up, the tested form may be a part): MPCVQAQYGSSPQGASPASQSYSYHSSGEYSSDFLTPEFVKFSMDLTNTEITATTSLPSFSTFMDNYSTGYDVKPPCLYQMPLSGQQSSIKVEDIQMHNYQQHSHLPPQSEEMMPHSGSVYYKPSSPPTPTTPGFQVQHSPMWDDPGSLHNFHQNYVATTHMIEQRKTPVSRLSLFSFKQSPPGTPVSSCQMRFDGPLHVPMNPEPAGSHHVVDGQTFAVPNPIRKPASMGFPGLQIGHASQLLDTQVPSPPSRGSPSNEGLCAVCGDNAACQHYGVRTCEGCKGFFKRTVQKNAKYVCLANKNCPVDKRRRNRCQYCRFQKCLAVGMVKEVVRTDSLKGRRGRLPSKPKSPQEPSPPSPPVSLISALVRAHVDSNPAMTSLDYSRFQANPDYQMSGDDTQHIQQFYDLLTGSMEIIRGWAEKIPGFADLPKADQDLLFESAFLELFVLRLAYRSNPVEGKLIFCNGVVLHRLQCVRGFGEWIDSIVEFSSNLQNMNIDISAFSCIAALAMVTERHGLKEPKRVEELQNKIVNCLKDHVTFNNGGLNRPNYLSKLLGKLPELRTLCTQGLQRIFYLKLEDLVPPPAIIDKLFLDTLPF
Oxysterols receptor LXR-alpha (Homo sapiens), sequence (Q13133 whole entry, looked up, the tested form may be a part): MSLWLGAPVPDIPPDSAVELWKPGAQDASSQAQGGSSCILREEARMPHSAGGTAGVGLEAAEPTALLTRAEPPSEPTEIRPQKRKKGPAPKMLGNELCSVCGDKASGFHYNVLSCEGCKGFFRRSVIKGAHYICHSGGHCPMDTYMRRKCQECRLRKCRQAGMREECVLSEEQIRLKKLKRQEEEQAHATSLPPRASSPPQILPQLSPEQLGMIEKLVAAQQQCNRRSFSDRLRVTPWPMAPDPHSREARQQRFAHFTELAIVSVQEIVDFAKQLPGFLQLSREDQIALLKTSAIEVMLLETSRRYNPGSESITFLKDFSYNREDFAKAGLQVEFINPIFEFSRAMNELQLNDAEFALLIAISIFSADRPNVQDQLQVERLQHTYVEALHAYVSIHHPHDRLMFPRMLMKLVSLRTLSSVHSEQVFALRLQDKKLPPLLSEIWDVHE
Steroid hormone receptor ERR1 (Homo sapiens), sequence (P11474 whole entry, looked up, the tested form may be a part): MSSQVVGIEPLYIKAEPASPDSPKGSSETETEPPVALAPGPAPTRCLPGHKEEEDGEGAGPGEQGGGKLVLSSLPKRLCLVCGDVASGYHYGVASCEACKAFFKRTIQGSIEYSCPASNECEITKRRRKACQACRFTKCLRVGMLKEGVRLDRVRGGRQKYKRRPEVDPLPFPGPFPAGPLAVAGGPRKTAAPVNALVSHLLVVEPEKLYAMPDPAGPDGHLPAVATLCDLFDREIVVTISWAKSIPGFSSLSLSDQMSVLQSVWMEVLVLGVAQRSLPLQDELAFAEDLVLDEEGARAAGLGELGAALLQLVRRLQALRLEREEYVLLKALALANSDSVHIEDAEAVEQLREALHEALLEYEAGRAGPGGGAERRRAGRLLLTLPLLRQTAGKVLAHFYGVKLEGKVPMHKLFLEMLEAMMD
Hepatocyte nuclear factor 4-alpha (Homo sapiens), sequence (P41235 whole entry, looked up): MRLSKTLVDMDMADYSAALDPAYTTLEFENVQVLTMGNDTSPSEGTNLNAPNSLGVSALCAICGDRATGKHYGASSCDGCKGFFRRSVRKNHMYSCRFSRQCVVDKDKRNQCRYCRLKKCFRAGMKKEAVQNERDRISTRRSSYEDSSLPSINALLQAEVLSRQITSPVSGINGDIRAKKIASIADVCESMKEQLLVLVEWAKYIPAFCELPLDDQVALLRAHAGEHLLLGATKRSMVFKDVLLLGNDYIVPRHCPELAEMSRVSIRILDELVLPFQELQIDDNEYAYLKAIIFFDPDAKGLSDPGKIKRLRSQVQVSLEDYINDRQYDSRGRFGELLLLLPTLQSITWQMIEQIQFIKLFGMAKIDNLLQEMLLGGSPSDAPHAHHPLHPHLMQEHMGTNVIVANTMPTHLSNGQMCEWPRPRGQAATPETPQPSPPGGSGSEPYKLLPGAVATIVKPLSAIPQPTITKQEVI
Bile acid receptor (Homo sapiens), sequence (Q96RI1 whole entry, looked up, the tested form may be a part): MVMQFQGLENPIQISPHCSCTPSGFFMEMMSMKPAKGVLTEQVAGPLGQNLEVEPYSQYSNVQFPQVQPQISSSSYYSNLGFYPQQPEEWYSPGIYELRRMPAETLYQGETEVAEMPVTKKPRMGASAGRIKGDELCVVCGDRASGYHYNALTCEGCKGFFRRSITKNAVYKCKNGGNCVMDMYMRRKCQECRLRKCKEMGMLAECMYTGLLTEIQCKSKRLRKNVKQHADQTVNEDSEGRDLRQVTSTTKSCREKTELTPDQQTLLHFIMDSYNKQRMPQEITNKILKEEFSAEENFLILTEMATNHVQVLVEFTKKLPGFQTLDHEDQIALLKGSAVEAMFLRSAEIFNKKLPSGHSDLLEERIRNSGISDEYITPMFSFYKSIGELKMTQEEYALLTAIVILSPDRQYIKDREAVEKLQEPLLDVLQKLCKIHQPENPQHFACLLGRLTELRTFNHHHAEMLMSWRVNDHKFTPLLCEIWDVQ

The AC50 is the concentration at which the activity in the assay is half-maximal. As to `CCC(C)(C)c1cc(O)c(C(C)(C)CC)cc1O`, the AC50 in assay [1] was 27.4 µM (active); in assay [3] it was 146 µM (active); in [4], 19.8 µM (active); in assay [5] it was 5.91 µM (active); in assay [7], 3.06 µM (active); in assay [10], 9.69 µM (active). Besides, the outcome in assay [2], in [6], in assay [8] and in assay [9] was inactive.
Take `CCOC(=O)C(=O)OCC`: the compound was classed as inactive in [1], in assay [2], in assay [3], in assay [4], in assay [11] and in assay [5]. The compound was classed as inactive in assay [12], in [13], in assay [6], in [14] and in [10].
For `CC1=CC(O)CC(C)(C)C1` (stereo not drawn), the call in assay [1], in assay [2], in [3], in assay [4], in assay [11] and in [5] was inactive. Further, the compound was classed as inactive in [12], in assay [13], in [6], in assay [8], in [9] and in assay [15]. Also, the result in assay [10] was inactive.
`CCCCCCCCCCCCOCCOS(=O)(=O)O`: the call in [1], in assay [2], in [3], in assay [4], in [11] and in assay [9] was inactive. In addition, the compound was called inactive in [15], in assay [16] and in [10].
`CCCCCCCCCCO[C@@H]1O[C@H](CO)[C@@H](O)[C@H](O)[C@H]1O`: the outcome in assay [1], in [2], in assay [3], in assay [4], in assay [5] and in assay [12] was inactive. Also, the result in [13], in [16] and in assay [10] was inactive.
With `CCCO`, the compound was called inactive in [1], in assay [2], in assay [3], in assay [4], in [12] and in [13]. For the same compound, the compound was called inactive in assay [8], in assay [17], in assay [15] and in assay [10].
In the case of `C=C(C)C(N)=O`, the compound was called inactive in assay [1], in assay [2], in [3], in [4], in assay [5] and in [13]. In addition, the compound was called inactive in [18], in [14], in assay [17] and in assay [10].
As to `CC1(C)CC(=O)CC(C)(C)N1`, the call in assay [1], in assay [2], in [3], in [4], in assay [13] and in [8] was inactive. For the same compound, the call in assay [9], in assay [17], in [16] and in assay [10] was inactive.
`CCOC(=O)CC(C)C`: the outcome in assay [1], in [2], in [3], in [4], in assay [5] and in assay [12] was inactive. Also, the call in assay [13], in assay [6], in assay [14] and in [10] was inactive.
For `CCOc1ccc(NC(C)=O)cc1`, the call in [1], in assay [2], in assay [3], in [4], in [12] and in assay [13] was inactive. The call in assay [18], in assay [6], in [8], in assay [14], in assay [15] and in [10] was inactive.
Consider `CCn1cc(C(=O)O)c(=O)c2ccc(C)nc21`, for which the call in assay [1], in [2], in assay [3], in [4], in [11] and in [5] was inactive. Also, the outcome in [13], in [7], in assay [15] and in assay [10] was inactive.
With `CCCCCC1CCC(=O)O1` (stereo not drawn), the outcome in assay [1], in assay [2], in assay [3], in [4], in assay [5] and in [12] was inactive. Further, the call in assay [13], in assay [6] and in assay [10] was inactive.

Values taken from PubChem BioAssay (EPA / NIEHS).
